Experimental data taken from the supplement of paper PMC6555819.

These sequences were tested on LXRb homodimer (NR concentration 270 nM) (assay: PBM binding z-score (relative to random genomic background probes); higher = stronger binding; sequences stand for … in GC…GCGATTGACAGCGTAGAATGAAGG).
How it was run: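 Random background probes are the reference for binding z-scores. These scores derive from regression-normalized fluorescence on custom Agilent 4×180K protein-binding microarrays incubated 1 h with ligand-free nuclear receptor dimers. Binding was detected with antibodies against each partner (one per run).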

Row | Sequence | PBM binding z-score
1 | TCTATTTGTTGAAGGGCAACCGACGAGTCCGTTT | 1.45
2 | AGAACGAGGGCTCGCTGAGTTGATAGCAGAGTAG | -1.31
3 | GATACAGGGTAAAGGCCAGAGTACGCGTATTGAT | -0.658
4 | CCGACTGGGCCAAGGTCATTGATCAGTCAAAGCA | -1.02
5 | CTTCAAAGTTCAACTAAGGTAACGTAAAGCACGC | 2.56
6 | GCTATCAGTTGAAAGGGCAACCGAATGATTCTCG | -0.626
7 | ATCTCTAGGTAAAAGTTCCGTGAATCCCGAGGAT | 0.845
8 | TCGAGTAGGTTGGTCGGGGCATTCAGCCAACATA | -0.299
9 | AGAATGATGTTACCAAAGATCAGGGAAACGCTTG | -0.38
10 | CCTACTGGGCCAAACAGGTCATTGATGCCGATAA | -0.709
11 | CCTACTTGGCCATCAGGTCATTGATATCAACGTT | 0.454
12 | CCTTACGGGTCAAGGTTAAAGCACGGGTGGTACG | 0.0143
13 | TCTAGATGGTCACGGAGGTCACACACGACGGGTA | 0.481
14 | CAAACTAGGGCAAGAGGTCAAAGTCCGCTTCCCG | 0.677
15 | TCTTGTAGATCAGCAGGTTAAGAAAGCTGGCCAA | -0.4
16 | ATCGGAAGGTCGAAGGTGAGTATACCCACCCGAA | -0.0206
17 | CCTTACGGGTCACGAGGATATAGCACGACGAGCG | -0.175
18 | TCTTGTAGATCAACAGGAGGTTAGGAAAGATCGA | -0.324
19 | CCTTACGGGTCACTGACGGGTTATAGCATTTGGA | 0.119
20 | TCTGATAGGTCAACGATGGTCAGCTAATCTGCTA | 0.737

Row | Sequence | PBM binding z-score
21 | CAAACTAGGTCACAGAGGTCATAGTCCGTGCGTA | 1.6
22 | TCTATTAGTTGAAGGGCAAACGACGAGTCCGTTT | 0.637
23 | ATATGTAGGTTATCGGGTCGTTCAGTTTGCGCAT | 0.781
24 | CCGACTGGGGCATACGGTTACCATAAGCCAGCCC | -1.21
25 | ACTCGGAGGACAAAGATCAGAGCTACGCCAGTGA | -0.443
26 | AGAATGAGGTTATACGTCGATCAGGGAAGAAAGT | 0.0862
27 | AGAATGAGGTTAAGCTCAGGGAAACAGAATACAT | -0.626
28 | CGTCCAAGGTCATAGGAGGTCAGAGAAGACAGAT | 0.877
29 | CGTCAAAGTTCAATTAAGGTAACGTAAAGCACGC | 2.06
30 | CTCGAAAGGTCGTACTCAGGTGAGTATACCAAAC | 0.9
31 | CTCGAAAGGTCGATTGAGGTGAGTATACGGATAA | 0.38
32 | CTCGAAAGGTCGTGCTCAGGTGCGTATACCAAAC | -0.0235
33 | ATCTCTAGGTAAGACTCAGTTCACTGAAGAACGC | 0.669
34 | CCTTACGCGTCACTGACAGGTTATAGCATTTGGA | 0.644
35 | TTACCAATGTGAAAGGTCGTTGATGCACGCCTTG | 0.227
36 | TAGCCTAGGTCATGCGGGCCAGAATAGTGTCGGC | -0.467
37 | CCTTACGAGTCACGAGGTTATAGCACGACGAGCG | 0.355
38 | AGAATGAGGTTATACGTAGAACAGGGAAGAAAGT | 0.0441
39 | CCTGCTGGGCCATCAGGTCATTGATATCAACGTT | -0.89
40 | AGTCAAAGTTCACTAGCTAACGTAAGATTCAGCT | 1.11
